Measured values from article PMC5540273 (PLoS ONE, 2017).

system: JAK2(JH1domain-catalytic); conditions: concentration: 1 μM, replicates: in singlicate; n = 1
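Note: KINOMEscan kinase panel screen.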

SMILES	%Inh
Cl.Cl.c1ccc(-c2cc3ccncc3cc2OC2CCNCC2)cc1 [GSK1122999]	8%
CCc1nc(-c2cccc(N(C)S(=O)(=O)c3ccccc3)c2)c(-c2ccnc(Nc3ccc(N4CCN(C(C)=O)CC4)nc3)n2)s1 [GSK1645895]	0%
Clc1ccc(-c2cc(-c3c[nH]nc3-c3ccccn3)ccn2)cc1 [GW681251]	2%
Clc1cccc(-c2nc(Nc3ccncc3)c3ccccc3n2)c1 [GW873004]	0%
Cc1ccc(C)c(NC(=O)NCCNc2ccnc(Nc3ccc(F)cc3)n2)c1 [GSK1379878]	1%
O=C(Nc1ccccc1)Nc1ccc(Oc2ccc3nccn3n2)cc1	8%
FC(F)(F)c1cc(Nc2nccc(-c3c(-c4ccc(Cl)cc4)nn4ncccc34)n2)ccc1Cl [GW829351]	13%
COc1ccc(NC(=O)c2ccc(-c3cc(-c4nnc(C)o4)ccc3C)cc2)cc1 [GW595885]	12%
NC(=O)c1sc(-n2cnc3ccccc32)cc1OCc1ccccc1F [GSK1024306]	21%
CC(=O)Nc1n[nH]c2ncc(-c3ccccc3)cc12 [SB-548492]	15%
CCC(CC)(CC)n1cnc2c(N)ncnc21 [SKF-97620]	22%
COc1cc2ncnc(Nc3ccc(OCc4ccccc4Br)c(Cl)c3)c2cc1OC.Cl [GI261590]	0%
CN1c2ccc(-c3ccc(C(=O)NCCO)cc3)cc2-c2[nH]ncc2S1(=O)=O	13%
Cl.c1ccc(Cn2ccc3cc(Nc4ncnc5ccccc45)ccc32)cc1 [GW275568]	100%
O=c1cc(N2CCOCC2)nc2n(Cc3cccc(Cl)c3)ccn12 [GSK2296823]	10%
CSc1ccc(NC2=C(c3ccccc3Cl)C(=O)NC2=O)cc1 [SB-342411]	0%
Fc1ccc(Nc2nccc(-c3c(-c4ccc(Cl)cc4)nn4ncccc34)n2)cc1F [GW829058]	39%
O=C(Nc1ccccc1F)NC1CCN(c2ccnc(Nc3ccc(F)cc3)n2)C1 (stereo not drawn) [GSK1379722]	8%

SMILES	%Inh
N#Cc1ccc(Oc2ccc(Nc3ncnc4cc[nH]c34)cc2Cl)cc1	19%
Oc1ccc2ncnc(Nc3ccc(OCc4ccccc4)cc3)c2c1 [GI262866]	0%
O=C(Nc1n[nH]c2nc(-c3ccco3)c(Br)cc12)c1ccc(CN2CCCC2)cc1.O=C(O)[C@H](O)[C@@H](O)C(=O)O [SB-742352]	0%
CNc1nccc(-c2c(-c3ccc(F)cc3)ncn2CCCN2CCOCC2)n1 [SB-222516]	8%
O=C(c1ccc(-c2cc(-c3c[nH]nc3-c3ccccn3)ccn2)cc1)N1CCCC1 [GW792479]	0%
CSc1nn2c(=O)cc(N3CCOCC3)nc2n1Cc1cccc(Cl)c1Cl [GSK2347225]	18%
Nc1nc(-c2ccc3c(N)n[nH]c3c2)cc(N2CCCCC2)n1 [GSK2228768]	0%
Cc1cccc(-c2nc(Nc3ccc4[nH]nnc4c3)c3ccccc3n2)n1 [GW867587]	22%
COc1ccc(NC(=O)Nc2ccc(C)c(-c3ccc(C(=O)Nc4ccncc4)cc3)c2)cc1 [GSK1398475]	0%
CC(C)(C)c1ccc(-n2cnc3c(N)ncnc32)cc1 [SKF-97263]	24%
CCCc1ccc(S(=O)(=O)NC2CCN(c3ccnc(Nc4ccc(OC)cc4)n3)C2)cc1 (stereo not drawn) [GSK1379737]	73%
Clc1cc(Nc2ncnc3cc[nH]c23)ccc1OCc1ccccn1	16%
CC(C)(C)OC(=O)NC1CCCN(c2cc(-c3ccc4c(N)n[nH]c4c3)nc(N)n2)C1 (stereo not drawn) [GSK2286096]	0%
C[C@@H]1CCN(C(=O)CO)C[C@@H]1N(C)c1ncnc2[nH]ccc12	100%
COC(=O)c1cccc(NC(=O)NCCNc2ccnc(Nc3ccc(F)cc3)n2)c1 [GSK1379883]	1%
Nc1nc(-c2ccc3c(N)n[nH]c3c2)cc(N2CCC[C@@H](C(=O)Nc3ccccc3)C2)n1.O=C(O)C(F)(F)F.O=C(O)C(F)(F)F [GSK2288359]	100%
OCCOCCn1ccc2ncnc(Nc3ccc(Oc4cccc(Cl)c4)c(Cl)c3)c21	0%
c1ccc(-c2ccc3c(-c4ccnc(Nc5ccc6c(c5)OCCO6)n4)cnn3n2)cc1 [GW818941]	11%

system: JAK3(JH1domain-catalytic); conditions: concentration: 1 μM, replicates: in singlicate; n = 1

SMILES	%Inh
Cl.Cl.c1ccc(-c2cc3ccncc3cc2OC2CCNCC2)cc1 [GSK1122999]	0%
CCc1nc(-c2cccc(N(C)S(=O)(=O)c3ccccc3)c2)c(-c2ccnc(Nc3ccc(N4CCN(C(C)=O)CC4)nc3)n2)s1 [GSK1645895]	0%
Clc1ccc(-c2cc(-c3c[nH]nc3-c3ccccn3)ccn2)cc1 [GW681251]	0%
Clc1cccc(-c2nc(Nc3ccncc3)c3ccccc3n2)c1 [GW873004]	13%
Cc1ccc(C)c(NC(=O)NCCNc2ccnc(Nc3ccc(F)cc3)n2)c1 [GSK1379878]	0%
O=C(Nc1ccccc1)Nc1ccc(Oc2ccc3nccn3n2)cc1	0%
FC(F)(F)c1cc(Nc2nccc(-c3c(-c4ccc(Cl)cc4)nn4ncccc34)n2)ccc1Cl [GW829351]	0%
COc1ccc(NC(=O)c2ccc(-c3cc(-c4nnc(C)o4)ccc3C)cc2)cc1 [GW595885]	0%
NC(=O)c1sc(-n2cnc3ccccc32)cc1OCc1ccccc1F [GSK1024306]	0%
CC(=O)Nc1n[nH]c2ncc(-c3ccccc3)cc12 [SB-548492]	0%
CCC(CC)(CC)n1cnc2c(N)ncnc21 [SKF-97620]	22%
COc1cc2ncnc(Nc3ccc(OCc4ccccc4Br)c(Cl)c3)c2cc1OC.Cl [GI261590]	0%
CN1c2ccc(-c3ccc(C(=O)NCCO)cc3)cc2-c2[nH]ncc2S1(=O)=O	97.2%
Cl.c1ccc(Cn2ccc3cc(Nc4ncnc5ccccc45)ccc32)cc1 [GW275568]	0%
O=c1cc(N2CCOCC2)nc2n(Cc3cccc(Cl)c3)ccn12 [GSK2296823]	0%
CSc1ccc(NC2=C(c3ccccc3Cl)C(=O)NC2=O)cc1 [SB-342411]	48%
Fc1ccc(Nc2nccc(-c3c(-c4ccc(Cl)cc4)nn4ncccc34)n2)cc1F [GW829058]	37%
O=C(Nc1ccccc1F)NC1CCN(c2ccnc(Nc3ccc(F)cc3)n2)C1 (stereo not drawn) [GSK1379722]	0%

SMILES	%Inh
N#Cc1ccc(Oc2ccc(Nc3ncnc4cc[nH]c34)cc2Cl)cc1	4%
Oc1ccc2ncnc(Nc3ccc(OCc4ccccc4)cc3)c2c1 [GI262866]	0%
O=C(Nc1n[nH]c2nc(-c3ccco3)c(Br)cc12)c1ccc(CN2CCCC2)cc1.O=C(O)[C@H](O)[C@@H](O)C(=O)O [SB-742352]	0%
CNc1nccc(-c2c(-c3ccc(F)cc3)ncn2CCCN2CCOCC2)n1 [SB-222516]	0%
O=C(c1ccc(-c2cc(-c3c[nH]nc3-c3ccccn3)ccn2)cc1)N1CCCC1 [GW792479]	39%
CSc1nn2c(=O)cc(N3CCOCC3)nc2n1Cc1cccc(Cl)c1Cl [GSK2347225]	0%
Nc1nc(-c2ccc3c(N)n[nH]c3c2)cc(N2CCCCC2)n1 [GSK2228768]	0%
Cc1cccc(-c2nc(Nc3ccc4[nH]nnc4c3)c3ccccc3n2)n1 [GW867587]	0%
COc1ccc(NC(=O)Nc2ccc(C)c(-c3ccc(C(=O)Nc4ccncc4)cc3)c2)cc1 [GSK1398475]	0%
CC(C)(C)c1ccc(-n2cnc3c(N)ncnc32)cc1 [SKF-97263]	0%
CCCc1ccc(S(=O)(=O)NC2CCN(c3ccnc(Nc4ccc(OC)cc4)n3)C2)cc1 (stereo not drawn) [GSK1379737]	0%
Clc1cc(Nc2ncnc3cc[nH]c23)ccc1OCc1ccccn1	0%
CC(C)(C)OC(=O)NC1CCCN(c2cc(-c3ccc4c(N)n[nH]c4c3)nc(N)n2)C1 (stereo not drawn) [GSK2286096]	0%
C[C@@H]1CCN(C(=O)CO)C[C@@H]1N(C)c1ncnc2[nH]ccc12	98.8%
COC(=O)c1cccc(NC(=O)NCCNc2ccnc(Nc3ccc(F)cc3)n2)c1 [GSK1379883]	0%
Nc1nc(-c2ccc3c(N)n[nH]c3c2)cc(N2CCC[C@@H](C(=O)Nc3ccccc3)C2)n1.O=C(O)C(F)(F)F.O=C(O)C(F)(F)F [GSK2288359]	0%
OCCOCCn1ccc2ncnc(Nc3ccc(Oc4cccc(Cl)c4)c(Cl)c3)c21	0%
c1ccc(-c2ccc3c(-c4ccnc(Nc5ccc6c(c5)OCCO6)n4)cnn3n2)cc1 [GW818941]	0%
